Drawing on PubChem BioAssay (EPA / NIEHS), this text covers outcome and AC50 for eight molecules.

Test [1] is described as follows: CCTE_Mundy_HCI_Cortical_Synap_Neur_Matur_NeuriteSpotCountPerNeuriteLength: CCTE's Synaptogenesis and Neurite Maturation Assay in rat cortical cells for Neurite Spot Count per Neurite Length, Mundy Lab (AID 2284210). Put shortly:
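Rat primary cortical cultures, AraC added at DIV 5 to suppress glia; chemical exposure from DIV 7 to DIV 12. Fixed cells stained for MAP2 and synaptophysin plus Hoechst; synaptophysin puncta per neurite length quantified by high-content imaging, relative to DMSO.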

A short description of test [2]: CCTE_Mundy_HCI_Cortical_Synap_Neur_Matur_BPCount: CCTE's Synaptogenesis and Neurite Maturation Assay in rat cortical cells for Branch Point Count, Mundy Lab (AID 2284211). Put shortly: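 Rat primary cortical cultures, AraC added DIV 5; chemicals dosed DIV 7 through DIV 12. Fixed cells stained for MAP2, synaptophysin and Hoechst; neurite branch points counted by automated high-content imaging, fitted relative to DMSO.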

A short description of test [3]: CCTE_Mundy_HCI_Cortical_NOG_NeuriteCount: CCTE's Neurite Outgrowth Assay in rat cortical cells for Neurite Count, Mundy Lab (AID 2284212).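 Note: cells fixed about two days after chemical exposure began.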 Put shortly: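 Neurite number per cell from high-content imaging of betaIII-tubulin immunostaining, with Hoechst nuclear counterstain.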
Test [4] can be described thus: CCTE_Mundy_HCI_Cortical_NOG_NeuriteLength: CCTE's Neurite Outgrowth Assay in rat cortical cells for Neurite Length, Mundy Lab (AID 2284213).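 For AC50: neurites imaged about 48 to 50 h after chemical exposure began.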 The essentials: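 Neurite length was read by high-content imaging of βIII-tubulin-labelled neurites in rat primary cortical cultures. Activity was fitted relative to DMSO.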
Test [5] can be described thus: CCTE_Mundy_HCI_Cortical_Synap_Neur_Matur_NeuriteLength: CCTE's Synaptogenesis and Neurite Maturation Assay in rat cortical cells for Neurite Length, Mundy Lab (AID 2284214). Put shortly: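 Rat primary cortical cultures, AraC added DIV 5, dosed DIV 7 through DIV 12 […]. Fixed, MAP2/synaptophysin immunostained with Hoechst; neurite length by high-content imaging, fitted in positive direction versus DMSO.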

Test [6] can be described thus: CCTE_Mundy_HCI_Cortical_Synap_Neur_Matur_NeuriteSpotCountPerNeuron: CCTE's Synaptogenesis and Neurite Maturation Assay in rat cortical cells for Neurite Spot Count per Neuron Count, Mundy Lab (AID 2284215). The essentials:
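Developing rat cortical neurons, with glia suppressed by AraC, are exposed to chemicals from DIV 7 to DIV 12. Automated fluorescence imaging of MAP2-labelled neurites and synaptophysin puncta yields a count per neuron, normalised against DMSO wells.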

Test [7] in a line: CCTE_Mundy_HCI_Cortical_Synap_Neur_Matur_SynapseCount: CCTE's Synaptogenesis and Neurite Maturation Assay in rat cortical cells for Synapse Count, Mundy Lab (AID 2284218). The essentials:
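Rat primary cortical cultures, AraC at DIV 5, chemical dosing DIV 7 to DIV 12 (288.33 h). Fixed cells stained for MAP2, synaptophysin and Hoechst; synapses per neuron counted by high-content imaging, loss of signal versus DMSO.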

Test [8] is described as follows: CCTE_Mundy_HCI_hN2_NOG_NeuriteCount: CCTE's Neurite Outgrowth Assay in human hN2 cells for Neurite Count, Mundy Lab (AID 2284219; active = hit-call score of the fitted dose curve at least 0.9, where 1 is the maximum). Put shortly:
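In this morphology assay, hNP1-derived neurons received test chemical 2 h post-plating and were fixed two days later in warm paraformaldehyde/sucrose containing Hoechst 33342. Neurites, labelled by rabbit anti-βIII-tubulin (1:800) and Alexa Fluor-488 (1:500), were counted automatically.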

Test [9] in a line: CCTE_Mundy_HCI_hN2_NOG_NeuriteLength: CCTE's Neurite Outgrowth Assay in human hN2 cells for Neurite Length, Mundy Lab (AID 2284220; active = hit-call score of the fitted dose curve at least 0.9, where 1 is the maximum). The essentials: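 Read-out is neurite length from high-content imaging of βIII-tubulin/Alexa Fluor-488-labelled neurons, referenced to DMSO controls.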
A short description of test [10]: CCTE_Mundy_HCI_hN2_NOG_NeuronCount: CCTE's Neurite Outgrowth Assay in human hN2 cells for Neuron Count, Mundy Lab (AID 2284221; active = hit-call score of the fitted dose curve at least 0.9, where 1 is the maximum). Put shortly: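 Read-out is the number of betaIII-tubulin-positive neurons imaged by automated high-content analysis, with DMSO as negative control.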
Test [11] in a line: CCTE_Mundy_HCI_Cortical_Synap_Neur_Matur_NeuriteCount: CCTE's Synaptogenesis and Neurite Maturation Assay in rat cortical cells for Neurite Count, Mundy Lab (AID 2284222).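 Note: exposure from day 7 to day 12 in vitro with readout at day 12.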 The essentials:
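In this multiplexed morphology readout, rat primary cortical neurons are fixed at DIV 12 following dosing at DIV 7 and stained for MAP2, synaptophysin and nuclei. High-content image analysis yields neurite count.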

Test [12] can be described thus: CCTE_Mundy_HCI_Cortical_Synap_Neur_Matur_CellBodySpotCount: CCTE's Synaptogenesis and Neurite Maturation Assay in rat cortical cells for Cell Body Spot Count, Mundy Lab (AID 2284223). The essentials: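 Chemicals were applied to AraC-treated rat primary cortical cells at DIV 7 and measured at DIV 12. Fixed cells were labelled for MAP2, synaptophysin and nuclei, and high-content imaging gave cell body synaptophysin spot counts per neuron relative to DMSO.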

The nature of test [13]: CCTE_Mundy_HCI_Cortical_NOG_BPCount: CCTE's Neurite Outgrowth Assay in rat cortical cells for Branch Point Count, Mundy Lab (AID 2284237).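 For AC50: branch points counted about two days after chemical exposure.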 Put shortly: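 Measured 50.33 h after dosing, this morphology endpoint uses rat primary cortical cultures labelled for betaIII-tubulin. Branch points are quantified by high-content imaging, with DMSO as negative control and baseline.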

The nature of test [14]: CCTE_Mundy_HCI_hNP1_Casp3_7: CCTE's Caspase-Glo 3/7 Assay in human neuroprogenitor cells for Apoptosis, Mundy Lab (AID 2284240). Put shortly: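 Luminescent caspase-3/7 readout, 26.5 h post-dose, in human neural progenitor cells from WA09 embryonic stem cells. Cells grew 40–44 h at 37 °C, 5% CO2 before chemical addition. Activity analysed as signal increase over DMSO baseline.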

Test [15] is described as follows: TAMU_PeakParms_SingleDonor1434_Chronotropy: Texas A&M University (TAMU) 1.5-hr Human Induced Pluripotent Stem Cell (iPSC)-derived Cardiomyocytes Calcium (Ca+2) Flux Assay for Cardiotoxicity: Chronotropy (changes in peak frequency) (AID 2284217). As to conditions: actives raise or lower the signal. The essentials: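 Using fluorescent Ca2+ flux, average beats per second are measured in human iPSC-derived cardiomyocytes treated 90 min (0.5% DMSO vehicle, 0.2–100 uM). Non-beating data points are removed; activity is modeled in both directions relative to DMSO controls.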

Test [16] in a line: TAMU_HCS_1.5hr_SingleDonor1434_Cytotoxicity: Cytotoxicity Assessment using High-content Screening (HCS) Fluorescent Imaging for the Texas A&M University (TAMU) 1.5-hr Human Induced Pluripotent Stem Cell (iPSC)-derived Cardiotoxicity Assay (AID 2284234; active = hit-call score of the fitted dose curve at least 0.9, where 1 is the maximum). Put shortly: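 Human iPSC-derived cardiomyocytes dosed at 0.2, 1, 10, 100 uM final (0.5% DMSO) for 90 min at 37 C. Hoechst 33342-stained nuclei counted by 10x high-content imaging; POD is EC10, a 10% drop in total cell count versus DMSO.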

A short description of test [17]: TAMU_PeakParms_SingleDonor1434_QT: Texas A&M University (TAMU) 1.5-hr Human Induced Pluripotent Stem Cell (iPSC)-derived Cardiomyocytes Calcium (Ca+2) Flux Assay for Cardiotoxicity: QT (decay-rise ratio) (AID 2284235; active = hit-call score of the fitted dose curve at least 0.9, where 1 is the maximum). The essentials: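 iPSC-derived cardiomyocytes (single donor 1434) dosed at 0.2, 1, 10, 100 uM final in 0.5% DMSO, 90 min at 37C. Ca2+ flux fluorescence decay/rise ratio; EC05 (5% increase versus DMSO) as POD, excluding beat-arrest and severe-notch data.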

The nature of test [18]: IUF_NPC1_viability_72hr: Viability Assessment at 72 hours in the Leibniz Research Institute for Environmental Medicine (IUF) Neural Progenitor Cell Proliferation Assay (NPC1) (AID 2284209). Put shortly: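 Single spheres (0.25-0.35 mm) of human fetal cortex-derived neural progenitor cells were grown in proliferation medium with EGF and FGF at 37C and 5% CO2. They were exposed for 72 h without renewal, and viability was read by alamar blue resorufin fluorescence.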

Test [19] is described as follows: CCTE_Mundy_HCI_Cortical_NOG_NeuronCount: CCTE's Neurite Outgrowth Assay in rat cortical cells for Neuron Count, Mundy Lab (AID 2284236; active = hit-call score of the fitted dose curve at least 0.9, where 1 is the maximum;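 note: neurons counted by imaging betaIII-tubulin and Hoechst stained cortical cells; cells exposed to compound for about 48 hours before fixation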). The essentials: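 Read-out: neuron number by high-content imaging of betaIII-tubulin (Alexa Fluor-488) and Hoechst-labelled rat primary cortical cells.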
Test [20] is described as follows: CCTE_Mundy_HCI_hNP1_Pro_ResponderAvgInten: CCTE's Proliferation Assay in human neuroprogenitor cells, Mundy Lab (AID 2284224; active = hit-call score of the fitted dose curve at least 0.9, where 1 is the maximum). The essentials:
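Proliferation read as average intensity of BrdU-positive cells, imaged at 26.25 h post-dosing: chemical exposure started after 40–44 h culture, BrdU during final 4 h, paraformaldehyde fixation. Positive-direction fit relative to DMSO.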

Records with an inconclusive call do not appear. Calls of active or inactive are those of the source. Rule for the calls, unless noted: active = hit-call score of the fitted dose curve at least 0.9, where 1 is the maximum; inactive = score below 0.9.

On to `Oc1ccccc1`, for which the result in test [1], in [2], in [3], in test [4], in [5] and in test [6] was inactive. The molecule was classed as inactive in test [7], in [8], in test [9], in [10], in test [11] and in [12]. The call in test [13] and in [14] was inactive.

Broadly, the AC50 is the concentration at which the activity in the assay is half-maximal. Consider `CCCOC(=O)c1cc(O)c(O)c(O)c1`, for which the AC50 in test [15] is 50 µM (active); in [17], 22.1 µM (active). In addition, in test [16], the outcome was inactive.

For the molecule `c1ccc2ccccc2c1`, the AC50 in [15] is 9.92 µM (active). Moreover, the molecule was called inactive in test [16] and in test [17].

With `O=C1O[C@H]([C@@H](O)CO)C(O)=C1O`, the call in test [18], in test [1], in [2], in test [3], in [4] and in test [5] was inactive. In addition, the result in test [6], in test [15], in [7], in [11], in test [12] and in test [19] was inactive. Besides, the result in test [13] and in test [14] was inactive.

In the case of `CC(C)(c1cc(Br)c(O)c(Br)c1)c1cc(Br)c(O)c(Br)c1`, the outcome in test [18] and in test [15] was inactive. The AC50 in test [16] is 84.8 µM (active).

In the case of `CN(C)c1ccc(C(=C2C=CC(=[N+](C)C)C=C2)c2ccc(N(C)C)cc2)cc1`, in test [15], the result was inactive. Further, the AC50 in [16] is 4.8 µM (active); in test [17], 0.352 µM (active).

As to `CN1C(=O)CC[C@H]1c1cccnc1`, the molecule was classed as inactive in test [1], in [2], in [3], in [4], in [5] and in test [6]. Moreover, the outcome in [7], in test [8], in [9], in [10], in [11] and in test [12] was inactive. Besides, the call in test [13] and in [14] was inactive.

Consider `CC/C(=C(/CC)c1ccc(O)cc1)c1ccc(O)cc1`, for which the molecule was classed as inactive in [1], in [15], in test [11], in test [12], in [20] and in test [17]. Besides, the AC50 in test [2] was 8.64 µM (active); in test [3] it was 22.6 µM (active); in test [4] it was 23.7 µM (active); in test [5], 9.46 µM (active); in [6] it was 14.3 µM (active); in [7], 15.4 µM (active). The AC50 in test [8] was 9.12 µM (active); in test [9], 7.97 µM (active); in test [10], 3.72 µM (active); in test [16], 50 µM (active); in test [19], 28.9 µM (active); in test [13], 12.8 µM (active). Moreover, the AC50 in [14] was 26.5 µM (active).
